Experimental data: PubChem BioAssay AID623865 (Southern Research Specialized Biocontainment Screening …, 2012)
Calls of active or inactive are those of the source. No rule for the calls is given here.

Assay: antiviral activity against WNV-induced cytopathicity – cell-based, secondary screen, flavivirus guanylyltransferase probe project (AID 623865)
Conditions: West Nile virus CPE inhibition assay; series mostly up to 50 µM

Structure (SMILES) | outcome
O=S(=O)(Nc1cc(Cl)c(O)c2ccccc12)c1ccc(F)cc1 | inactive
O=[N+]([O-])c1cccc(S(=O)(=O)Nc2cc(Sc3nc4ccccc4s3)c(O)c3ccccc23)c1 | inactive
Cc1ccc(S(=O)(=O)Nc2cc(Sc3nc(C)cc(C)n3)c(O)c3ccccc23)cc1 | inactive
COc1ccc(OC)c(S(=O)(=O)Nc2cc(SCC(=O)O)c(O)c3ccccc23)c1 | inactive
Cc1cc(C)c(S(=O)(=O)Nc2cc(SCC(=O)O)c(O)c3ccccc23)c(C)c1 | inactive
O=S(=O)(Nc1cc(Sc2ccccc2)c(O)c2ccccc12)c1ccc(F)cc1 | inactive
O=S(=O)(Nc1cc(SCc2ccccc2)c(O)c2ccccc12)c1ccc(Cl)cc1 | inactive
Cc1cc(F)ccc1S(=O)(=O)Nc1cc(SCC(=O)O)c(O)c2ccccc12 | inactive
O=S(=O)(Nc1cc(Sc2ncn[nH]2)c(O)c2ccccc12)c1ccc(F)cc1 | inactive
O=C(O)CSc1cc(NS(=O)(=O)c2cccc3cccnc23)c2ccccc2c1O | inactive
O=[N+]([O-])c1cccc(S(=O)(=O)Nc2cc(SCc3ccccc3)c(O)c3ccccc23)c1 | inactive
O=C(O)CSc1cc(NS(=O)(=O)c2cccc([N+](=O)[O-])c2)c2ccccc2c1O | inactive
Cc1ccc(S(=O)(=O)Nc2cc(SCC(=O)O)c(O)c3ccccc23)cc1 | inactive
O=C(O)CSc1cc(NS(=O)(=O)c2ccc(Br)cc2)c2ccccc2c1O | inactive
O=C(O)CSc1cc(NS(=O)(=O)c2ccc(F)cc2)c2ccccc2c1O | inactive
Cn1c(=O)c2[nH]c(-c3ccccc3)c(O)c2n(C)c1=O | inactive
Cn1c(=O)c2[nH]c(-c3ccc(Cl)cc3)c(O)c2n(C)c1=O | inactive
O=C(O)CSc1cc(NS(=O)(=O)c2ccc(Cl)cc2)c2ccccc2c1O | inactive
